Source: PubChem BioAssay AID463173 (ICCB-Longwood Screening Facility, Harvard Medical School, 2010)
Out of some 52,000 compounds screened, about 4,300 (8.3%) were called active. Rule as the data show it: active = survival mostly below about 52% (no sharp cut-off); inactive = mostly above about 56%. The sample as a whole holds a higher share of actives than the screen did.

These molecules were tested on DeltatarO mutant (assay: growth inhibition of S. aureus wild type versus tarO mutant, primary screen, teichoic acid synthesis inhibitors, RN4220, OD600 (AID 463173)). Settings: OD600, 18 h, active compounds read low, screened at 18.75 µg/mL (by protocol).
In the case of CC(=O)N1CCc2c(sc3c2c(=O)n(-c2ccc(F)cc2)c(=O)n3Cc2ccc(C#N)cc2)C1, the survival is reported as 107% (inactive). For O=C(C1CCC(CNS(=O)(=O)c2cccs2)CC1)N1CCN(c2ccc(Cl)cc2)CC1 (configuration not stated), the survival was 60% (inactive). With CC1CCN(S(=O)(=O)c2ccc3c(ccc(=O)n3CC(=O)Nc3ccc(C(C)C)cc3)c2)CC1 the survival was 0% (active). COC(=O)c1ccccc1NC(=O)Cn1c(=O)n(CCCCC(=O)NCc2ccc3c(c2)OCO3)c(=O)c2ccccc21 was tested, and the survival was 67% (inactive). For CC(O)c1nc2ccccc2n1Cc1ccccc1 (configuration not stated), the survival was 57% (inactive). CC(=O)N1CCN(c2ccc(NC(=O)COc3ccc(Cl)c(C)c3)cc2)CC1 was tested, and the survival was 68% (inactive). With Cc1ccc(CN2CCc3nc(N4CCN(c5ncccn5)CC4)ncc3C2)cc1 the survival was 117% (inactive). Cc1ccc(C)c(-c2ccc(=O)n(Cc3ccc(F)cc3Cl)n2)c1 was tested, and the survival was 32% (active). For CC(C(=O)Nc1ccccc1C(=O)N1CCCC1)n1nnc2ccccc21 (configuration not stated), the survival was 77% (inactive). COc1ccc(NC(=O)CSc2nc(-c3ccccc3)cc(-c3cc(OC)c(OC)c(OC)c3)c2C#N)c(OC)c1 was tested, and the survival was 54% (inactive). For Cc1ccc2oc(-c3cccc(NC(=O)c4cccc5c(Cl)cccc45)c3)nc2c1, the survival was 51% (active). For COc1ccccc1CNC(=O)C1CCN(c2ncnc3c2nc2n3CCCCC2)CC1, the survival was 94% (inactive). In the case of CCCCOc1ccc(C(=O)Nc2onc3c2CCCC3)cc1, the survival is reported as 49% (active). In the case of CCc1cccc(NC(=O)CSc2ncc3c(n2)-c2ccccc2N(Cc2ccccc2C)S3(=O)=O)c1, the survival is reported as 8% (active). For CCCOc1ccc(CNC(=O)Cn2c(=O)oc3ccccc32)cc1, the survival was 80% (inactive). In the case of O=S(=O)(c1cccc(S(=O)(=O)N2CCOCC2)c1)N1CCCCCC1, the survival is reported as 91% (inactive). Cc1ccc(CN(Cc2ccco2)C(=O)COc2ccc(Cl)cc2Cl)cc1 was tested, and the survival was 96% (inactive). COc1ccc(OC)c(S(=O)(=O)NCCc2csc3nc(-c4ccccc4)nn23)c1 was tested, and the survival was -1% (active). In the case of CCCCOc1ccccc1C(=O)N(Cc1ccc(C)o1)C1CCS(=O)(=O)C1 (configuration not stated), the survival is reported as 71% (inactive). In the case of O=S1(=O)c2ccccc2-c2cc(Br)ccc21, the survival is reported as 79% (inactive). With Cc1nc(C)c(CCNS(=O)(=O)c2ccc(F)cc2)s1 the survival was 119% (inactive). With Fc1ccc(CNCCCSc2nnnn2-c2ccccc2)cc1 the survival was 97% (inactive). For CCOc1ccc(NC(=O)CSc2cn(CC(=O)N3CCCCCC3)c3ccccc23)cc1, the survival was 95% (inactive). For CC1=C(C(=O)Nc2ccc(Cl)cc2)C(c2cccs2)n2nc(SCc3cccc(C)c3)nc2N1 (configuration not stated), the survival was 88% (inactive). In the case of Cc1ccc(S(=O)(=O)C2(C(=O)Nc3ccc(Cl)c(C(F)(F)F)c3)CC2)cc1, the survival is reported as 26% (inactive). CCc1ccc(-n2c(=O)c3c4c(sc3n(CC(=O)c3ccc(Cl)cc3)c2=O)CCC4)cc1 was tested, and the survival was 142% (inactive). Cc1nnc(N(C)C(=O)CNC(=O)c2ccccc2)s1 was tested, and the survival was 75% (inactive). In the case of Cc1cc(N2CCCC2)nc(SCC(=O)c2ccccc2)n1, the survival is reported as 77% (inactive). In the case of COc1ccc(-c2nc(C)c(CCNC(=O)c3c(F)cccc3F)s2)cc1, the survival is reported as 84% (inactive). For CCCCOc1ccc(C(=O)NCCc2csc3nc(-c4ccccc4F)nn23)cc1, the survival was 84% (inactive). With CCCCOc1ccccc1C(=O)Nc1onc2c1CCCC2 the survival was 55% (inactive). For Cc1ccc(-n2ncc(C(=O)NCCN3CCOCC3)c2C2CCN(C(=O)OC(C)(C)C)CC2)c(C)c1, the survival was 37% (active). With CC(C)(C)c1nnc(NS(=O)(=O)c2ccc(F)cc2)s1 the survival was 82% (inactive). CCc1ccc(OCC(=O)Nc2cc3oc4ccccc4c3cc2OC)cc1 was tested, and the survival was 47% (active). In the case of Cc1ccc(-c2noc(-c3ccc(N4CCC(C)CC4)c([N+](=O)[O-])c3)n2)cc1, the survival is reported as 85% (inactive). In the case of CCOC(=O)C1CCN(c2c(C(=O)c3ccc(OC)cc3)cnc3ccccc23)CC1, the survival is reported as 125% (inactive). With O=C(NC1CCCCC1)c1ccc(CSc2nc3cccnc3n2Cc2ccccc2)cc1 the survival was 102% (inactive). In the case of CCOc1ccccc1CNC(=O)c1ccc(Cn2c(=O)c3cccn3c3cccnc32)cc1, the survival is reported as 44% (active). In the case of O=C(CSc1nnc(-c2ccccc2)o1)N1CCCc2ccccc21, the survival is reported as 80% (inactive). With CSc1ccc(CNC(=O)CCn2ccc3cc(S(=O)(=O)N4CCC(C)CC4)ccc32)cc1 the survival was 88% (inactive). Cc1noc(NS(=O)(=O)c2ccc(NC(=O)c3ccc(Br)cc3)cc2)c1C was tested, and the survival was 74% (inactive). Cc1ccc(CN(C(=O)COc2ccc(C)c(C)c2)C2CCS(=O)(=O)C2)o1 (configuration not stated) was tested, and the survival was 92% (inactive). In the case of CCOC(=O)c1nc(Nc2ccc(Cl)cc2)c2c(C)noc2n1, the survival is reported as 68% (inactive). For Cc1ccc(C(=O)N2CCC(C(=O)O)CC2)cc1, the survival was 90% (inactive). In the case of COc1ccc2nc(SCC(O)c3cccc(Br)c3)[nH]c2c1 (configuration not stated), the survival is reported as 76% (inactive). For CCOc1ccc(NS(=O)(=O)c2ccc(C(=O)N(C)C)s2)cc1, the survival was 76% (inactive). With COc1ccc(Nc2nc3ccc(C)cc3nc2-n2nc(C)cc2C)cc1Cl the survival was 69% (inactive). With CCC(=O)N1c2ccccc2CC1C(=O)NCCc1ccccc1 (configuration not stated) the survival was 69% (inactive). With Cc1cccc(CS(=O)(=O)c2ncc(Cl)c(C(=O)Nc3nnc(C(C)C)s3)n2)c1 the survival was 28% (active). For CCN(C(=O)Cn1ncc2c1-c1cc(C)ccc1OC2)c1cc(Cl)ccc1OC, the survival was 31% (active). In the case of CCCCCC(=O)N1c2ccccc2C(C)(c2ccccc2)CC1(C)C (configuration not stated), the survival is reported as -2% (active). COc1ccc(NC(=O)CC2Nc3cccc4cccc(c34)NC2=O)cc1 (configuration not stated) was tested, and the survival was 41% (active). CC1Cc2ccccc2N1C(=O)CSc1nnc(-c2ccccc2)o1 (configuration not stated) was tested, and the survival was 69% (inactive). CC(=O)Nc1ccc(NC(=O)c2oc3ccc4c(c3c2C)C(=O)CC(C)(C)O4)cc1 was tested, and the survival was 75% (inactive). COc1cc(C(=O)Nc2ccc(NC(=O)c3ccc(C(C)(C)C)cc3)cc2)cc(OC)c1OC was tested, and the survival was 132% (inactive). For Cc1ccc(N(C)C(=O)c2sc3nc4n(c(=O)c3c2C)CCCC4)cc1C, the survival was 64% (inactive). For Cc1ccccc1NC(=O)C(=O)NCC1(c2ccccc2)CCCC1, the survival was 73% (inactive). In the case of COc1ccccc1NC(=O)c1ccc(COc2ccc(C)c(C)c2)o1, the survival is reported as 1% (active). In the case of Cc1cc(NC(=O)Nc2csc3c2CCCC3)ccc1Br, the survival is reported as 44% (inactive). For Cc1oc2c(C)c3oc(=O)c(CCC(=O)N4CCCCC4)c(C)c3cc2c1C, the survival was 89% (inactive). COc1ccc(OC)c(NC(=O)Cn2cc(S(=O)(=O)c3ccccc3)c(=O)c3cc(C)ccc32)c1 was tested, and the survival was 70% (inactive). For Cc1ccc(NS(=O)(=O)c2ccc3c(c2)NC(=O)C(C)C(=O)N3)cc1F (configuration not stated), the survival was 69% (inactive). For Cc1ccccc1NC(=O)CSc1nc2nccnc2c(=O)n1CCc1c[nH]c2ccccc12, the survival was 40% (active). With Clc1cccc(-c2nnc(CN3CCN(c4ccccn4)CC3)o2)c1 the survival was 82% (inactive). COc1ccc(C(=O)NCC(c2ccc(N(C)C)cc2)N2CCc3ccccc32)cc1 (configuration not stated) was tested, and the survival was 118% (inactive). In the case of CCn1nc(C)c2c(-c3ccccc3)cc(=O)n(C(C)C(=O)NCCC(C)C)c21 (configuration not stated), the survival is reported as 99% (inactive). With O=C(Nc1ccc2oc(-c3cccnc3)nc2c1)c1ccc(-c2ccccc2)o1 the survival was 45% (active). For CCCCNc1nc2c(S(=O)(=O)c3ccc(Br)cc3)nnn2c2ccsc12, the survival was 74% (inactive). For CCOC(=O)c1cnc2cc(F)c(F)cc2c1Nc1ccccc1O, the survival was 156% (inactive). CC(=O)Nc1nonc1-c1nnc(SCC(=O)Nc2cc(C)ccc2C)n1-c1ccccc1 was tested, and the survival was 104% (inactive). For Cc1c(Cl)cccc1NC(=O)c1ccc(NC(=O)N2CCSc3ncccc32)cc1, the survival was 72% (inactive). CCC(C)NC(=O)c1sc2nc3n(c(=O)c2c1C)CCC3 (configuration not stated) was tested, and the survival was 93% (inactive). In the case of Cc1cc(N2CCOCC2)cc(C)[n+]1[O-], the survival is reported as 90% (inactive). For COc1ccc(CNC(=O)CSc2nc(-c3ccc(OC)c(OC)c3)cc(C(F)(F)F)n2)cc1, the survival was 72% (inactive). For Cc1cc(C)n(CCCO)c(=O)c1C#N, the survival was 86% (inactive). For CCOCCc1nn2c(=O)cc(COC(=O)c3cccc(C)c3)nc2s1, the survival was -5% (active). In the case of COc1cc(OC)c(NC(=O)c2noc3c2CSc2ccccc2-3)cc1Cl, the survival is reported as 69% (inactive). CCOC(=O)N1CCc2c(sc3c2c(=O)n(Cc2ccccc2)c(=O)n3CC(=O)Nc2cccc(CC)c2)C1 was tested, and the survival was 71% (inactive). For CCC(=O)N1CCc2cc(Br)cc(S(=O)(=O)CCC(=O)NCCc3ccccc3Cl)c21, the survival was 72% (inactive). In the case of N#CC(C#N)=C1c2ccccc2-c2c1nc1ccccc1[n+]2[O-], the survival is reported as 78% (inactive). With O=C(NC1CC(=O)N(c2ccc(F)cc2)C1)c1ccc(S(=O)(=O)N2CCCCC2)cc1 (configuration not stated) the survival was 75% (inactive). For CC(=O)N1CCC(N(Cc2ccco2)C(=O)Nc2cccc(C)c2)CC1, the survival was 130% (inactive). In the case of CCc1ccccc1NC(=O)CN(c1ccc(OC)cc1)S(=O)(=O)c1c(C)n[nH]c1C, the survival is reported as 74% (inactive). O=C(c1cnc2cc(-c3ccccc3)nn2c1)c1cc([N+](=O)[O-])ccc1O was tested, and the survival was 9% (active). For COc1cc(OC)c(NC(=O)Nc2ccccc2OCc2cc(=O)n3cc(C)ccc3n2)cc1Cl, the survival was 103% (inactive). In the case of Cc1ccc(S(=O)(=O)NCc2nc(-c3cccc(C)c3)no2)cc1, the survival is reported as 100% (inactive). COc1ccccc1C(=O)Nc1ccc(-c2cc(C(F)(F)F)nn2-c2ccccc2)cc1 was tested, and the survival was 45% (inactive). In the case of Nc1n[nH]c2c1C1(CCCC1)Cc1ccccc1-2, the survival is reported as 100% (inactive). CN(C)c1ccc(C(CNC(=O)c2ccccc2Cl)N2CCCC2)cc1 (configuration not stated) was tested, and the survival was 81% (inactive). For O=C(NCCCc1ccccc1)c1ccc2c(c1)sc1nc(-c3ccc(F)cc3)cn12, the survival was 44% (active). With COc1ccc(-n2ccnc(NCc3ccc(C)cc3)c2=O)cc1OC the survival was 94% (inactive). For CC(=O)c1ccc(NC(=O)c2cc3c(=O)oc4ccc(C)cc4c3s2)cc1, the survival was 106% (inactive). For CCOC(=O)c1c(NC(=O)COc2cccc(C)c2C)sc2c1CCCCC2, the survival was 64% (inactive). In the case of Cc1c(-c2ccc(Br)cc2)c(=O)oc2ccc(OC(=O)N3CCOCC3)cc12, the survival is reported as 86% (inactive). With CCCCC(=O)Nc1nnc(S(=O)(=O)N(CC)c2cc(C)cc(C)c2)s1 the survival was 66% (inactive). With COc1cccc(Cc2nc3ccccc3nc2SCC(=O)NCCc2ccccc2)c1 the survival was 87% (inactive). For CCc1ccc(Cn2c(CNS(=O)(=O)c3ccc(F)c(Cl)c3)nc3cccnc32)cc1, the survival was 20% (active).
